Test results reported in PubChem BioAssay AID1159580 (chemical genetic matrix, 2015).
Several values for one entry are separate records, joined by “and”; a condition that tells them apart may be missing. Identical values can stand only once. The campaign covered roughly 5,500 compounds. About 2,000 (36%) were called active. Roughly 18% stayed inconclusive and do not appear here. Rule as the data show it: active = normalized growth mostly below about 0.91 (no sharp cut-off); inconclusive = no clear call, values can overlap the other calls; inactive = mostly above about 0.92. The list shows a part of the results.

Experiment: chemical genetic growth profiling, strain panel (AID 1159580);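 also: tested at 20 µM; growth read once vehicle control cultures reached saturation at 30 °C; 1 = growth at the plate median or of vehicle wells; lower values mean less growth of the strain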
Settings: S. cerevisiae deletion strains, growth OD

Measured: normalized growth

CN1CCC(=C2c3ccccc3Sc3ccccc32)CC1
inactive: locus YAL013W, strain DEP1, stronger effect = lower value 0.994 | locus YAL021C, strain ccr4, stronger effect = lower value 0.936 | locus YAL026C, strain drs2, stronger effect = lower value 0.994 | locus YAL030W, strain snc1, stronger effect = lower value 1.03 | locus YBL061C, strain skt5, stronger effect = lower value 1.04 | locus YBR009C, strain hhf1, stronger effect = lower value 1.06 | locus YBR023C, strain chs3, stronger effect = lower value 1.02 | locus YBR171W, strain sec66, stronger effect = lower value 1.04 | locus YBR229C, strain ROT2, stronger effect = lower value 0.998 | locus YBR231C, strain swc5, stronger effect = lower value 1.05 | locus YBR279W, strain paf1, stronger effect = lower value 1.02 | locus YCL011C, strain gbp2, stronger effect = lower value 1.04 | locus YCL016C, strain dcc1, stronger effect = lower value 1.03 | locus YCL029C, strain bik1, stronger effect = lower value 1.05 | locus YCL061C, strain MRC1, stronger effect = lower value 1.04 | locus YCL069W, strain vba3, stronger effect = lower value 1.02 | locus YCR088W, strain abp1, stronger effect = lower value 1.03 | locus YDL005C, strain med2, stronger effect = lower value 1.05 | locus YDL035C, strain GPR1, stronger effect = lower value 0.951 | locus YDL040C, strain nat1, stronger effect = lower value 1.01 | locus YDL074C, strain BRE1, stronger effect = lower value 0.986 | locus YDL101C, strain DUN1, stronger effect = lower value 1.03 | locus YDL134C, strain PPH21, stronger effect = lower value 1.01 | locus YDL185W, strain tfp1, stronger effect = lower value 1.01 | locus YDL192W, strain arf1, stronger effect = lower value 1.01 | locus YDR001C, strain nth1, stronger effect = lower value 1.02 | locus YDR069C, strain doa4, stronger effect = lower value 1.02 | locus YDR101C, strain arx1, stronger effect = lower value 1.01 | locus YDR150W, strain NUM1, stronger effect = lower value 1.01 | locus YDR159W, strain sac3, stronger effect = lower value 1.07 | locus YDR162C, strain NBP2, stronger effect = lower value 1.01 | locus YDR195W, strain ref2 1.11 | locus YDR297W, strain sur2, stronger effect = lower value 1.03 | locus YDR318W, strain mcm21, stronger effect = lower value 1.01 | locus YDR334W, strain swr1, stronger effect = lower value 1.03 | locus YDR335W, strain msn5, stronger effect = lower value 1.02 | locus YDR388W, stronger effect = lower value 0.955 | locus YDR392W, strain spt3, stronger effect = lower value 0.982 | locus YDR502C, strain sam2, stronger effect = lower value 0.995 | locus YEL003W, strain gim4, stronger effect = lower value 1.03 | locus YEL037C, strain rad23, stronger effect = lower value 1.02 | locus YEL061C, strain CIN8 (second series), stronger effect = lower value 1.02 | locus YEL061C, strain CIN8, stronger effect = lower value 1.01 | locus YER015W, strain faa2, stronger effect = lower value 1.01 | locus YER016W, strain bim1, stronger effect = lower value 1.03 | locus YER110C, stronger effect = lower value 1.01 | locus YER111C, strain swi4, stronger effect = lower value 1.03 | locus YER155C, strain BEM2 (second series), stronger effect = lower value 1.03 | locus YER155C, strain BEM2, stronger effect = lower value 1.01 | locus YER167W, strain BCK2, stronger effect = lower value 1.01 | locus YFR010W, strain ubp6, stronger effect = lower value 0.999 | locus YGL078C, strain dbp3, stronger effect = lower value 1.01 | locus YGL086W, strain mad1, stronger effect = lower value 0.99 | locus YGL167C, strain pmr1, stronger effect = lower value 1.03 | locus YGL173C, strain kem1, stronger effect = lower value 1.04 | locus YGL227W, strain vid30, stronger effect = lower value 1.03 | locus YGL240W, strain doc1, stronger effect = lower value 1.06 | locus YGL248W, strain PDE1, stronger effect = lower value 1 | locus YGL253W, strain hxk2, stronger effect = lower value 1.01 | locus YGR078C, strain PAC10, stronger effect = lower value 0.977 | locus YGR135W, strain pre9, stronger effect = lower value 0.934 | locus YGR229C, strain SMI1, stronger effect = lower value 0.839 | locus YHR013C, strain ard1, stronger effect = lower value 0.934 | locus YHR027C, strain rpn1, stronger effect = lower value 1.02 | locus YHR030C, strain SLT2, stronger effect = lower value 1.01 and 0.969 | locus YHR079C, strain IRE1 (second series), stronger effect = lower value 1.02 | locus YHR079C, strain IRE1, stronger effect = lower value 0.986 | locus YHR094C, strain hxt1, stronger effect = lower value 1.01 | locus YHR129C, strain ARP1, stronger effect = lower value 1.01 | locus YHR142W, strain chs7, stronger effect = lower value 0.98 | locus YHR200W, strain rpn10, stronger effect = lower value 1.01 | locus YIL066C, strain RNR3, stronger effect = lower value 1.01 | locus YIL073C, strain SPO22, stronger effect = lower value 1.01 | locus YIL125W, strain kgd1, stronger effect = lower value 1 | locus YIR030C, strain dcg1, stronger effect = lower value 1.02 | locus YJL092W, strain hpr5, stronger effect = lower value 1.02 | locus YJL095W, strain BCK1 (second series), stronger effect = lower value 1.02 | locus YJL095W, strain BCK1, stronger effect = lower value 0.974 and 0.973 | locus YJL115W, strain asf1, stronger effect = lower value 1.02 | locus YJL129C, strain trk1, stronger effect = lower value 1.07 | locus YJL134W, strain LCB3, stronger effect = lower value 0.994 | locus YJL154C, strain vps35, stronger effect = lower value 1.01 | locus YJL164C, strain tpk1, stronger effect = lower value 1.02 | locus YJL166W, strain qcr8, stronger effect = lower value 1.03 | locus YJL168C, strain set2, stronger effect = lower value 1.01 | locus YJL187C, strain SWE1 (second series), stronger effect = lower value 1.02 | locus YJL187C, strain SWE1, stronger effect = lower value 1.02 | locus YJR043C, strain POL32, stronger effect = lower value 1.07 | locus YJR066W, strain TOR1, stronger effect = lower value 0.956
active: locus YBR021W, strain FUR4, stronger effect = lower value 0.775 | locus YDR137W, strain rgp1, stronger effect = lower value 1.2 [resistant] | locus YGR252W, strain gcn5, stronger effect = lower value 0.765
